# Compounds without any hit were thinned out: in the full panel of roughly 79,000, 15% have a hit. Values without a mark were called inactive. Rule as the data show it: active = growth inhibition above about 70%; inactive = the rest.
# Assay: NCI Yeast Anticancer Drug Screen. Data for the rad14 strain (AID 159);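 also: 0% = growth of vehicle-treated control cultures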
# Conditions: S. cerevisiae rad14 strain growth inhibition; at 3.7 µM; hits give high values
# Summary of the method: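 Here, inhibition of yeast growth was measured after compound exposure, using a strain with a genetic defect in DNA damage repair and vehicle-treated cultures as the reference.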
row,SMILES,growth inhibition
1,CCOP(=O)(OCC)C(Cc1ccccc1)N=C(c1ccccc1)c1ccccc1 (centres undefined),-6%
2,CCc1ncnc2cc(OCC3CO3)c(OC)cc12 (centres undefined),1%
3,CCOC(=O)[C@H]1Nc2ccccc2C2c3ccccc3CC21 (some centres undefined),-16%
4,O=CNc1ccc2c(c1)C(=O)c1ccccc1-2,9%
5,CCOc1ccc2c(c1)c(CC(=O)O)cn2C,7%
6,OC1CSCCCSCCSCCCSC1,-37%
7,N#Cc1c(N)[nH]c2ccc(Sc3ccccc3)cc12,4%
8,Cc1ccc(-c2ccc(Nc3c4ccccc4nc4ccccc34)cc2)cn1,-19%
9,c1ccc2c(c1)NC(NC1Nc3ccccc3N1)N2,-1%
10,OC(COc1cccc2ccccc12)CN1CCOCC1 (centres undefined),39%
11,CCC/C(Cl)=N\OC(=O)Nc1ccc(Br)cc1,33%
12,COc1ccc(/C=C2\SC(=S)N(/C=C/c3nc4ccccc4[nH]c3=O)C2=O)cc1OC,4%
13,O=C(NNc1ccnc2cc(Cl)ccc12)/C(=C\c1ccccc1Cl)NC(=O)c1ccccc1,1%
14,CSC1=NNC(SC)=NN1,-4%
15,Cc1c(C2=C(Br)C(=O)N(C)C2=O)c(=O)n(C)c(=O)n1C,13%
16,NCCNc1ccc(NCCN)c2c1C(=O)c1c(O)ccc(O)c1C2=O,5%
17,Cn1c(=O)c(-c2ccccc2)c(N=[N+]=[N-])c2ccccc21,4%
18,CCCCCCCCCCCCCCCCCCOCC(O)COP(=O)(O)OCC1OC(n2cc(F)c(=O)[nH]c2=O)CC1O (centres undefined),9%
19,CCS(=O)(=O)c1ccc(/C=C/C=N/NC(=S)NCC(C)C)cc1,3%
20,CCC(=O)Oc1c(Cl)cc(Cl)c2ccccc12,-4%

row,SMILES,growth inhibition
1,COc1cc2c3c(cccc3c1)C(=O)N(CCN(C)C)C2=O,-18%
2,CN(C)c1ccc(C(C#N)=C(C#N)C#N)cc1,8%
3,O=C(CCCN1CCC2(CC1)CC(=O)N(N1CCCCCC1)C2=O)c1ccc(F)cc1,51%
4,O=C1C2C(C(=O)N1c1ccc(OCc3ccccc3)cc1)C1c3ccccc3C2C2CCCCN21 (centres undefined),3%
5,CCN(CC)CCC(=O)c1ccc(Oc2ccc(F)cc2)cc1,39%
6,O=Nc1c(NO)ccc2nn(-c3ccccc3)nc12,31%
7,CC(=O)SCCC[Si](C)(C)CCCSC(C)=O,0%
8,O=C(O)C1CCCCC1c1c2ccc(=O)c(O)c-2oc2c(O)c(O)ccc12 (centres undefined),-7%
9,Cc1ccc(NN(NC(=O)OC(C)C)C(=O)OC(C)C)cc1,-1%
10,O=C1c2ccccc2C(=O)c2cc(CBr)ccc21,6%
11,Cc1c(C(Cc2ccccc2N(C)C(=O)/C=C\C(=O)O)c2c[nH]c3ccccc23)c2ccccc2n1C (centres undefined),-11%
12,CC(C)/C(Cl)=N\OC(=O)Nc1ccc(F)cc1,8%
13,O=C1OC(=O)C2CCCC3CCCC1C32 (centres undefined),28%
14,CCOC(=O)C(NC(=O)c1ccccc1)(N1CCN(c2cc3c(cc2F)c(=O)c(C(=O)O)cn3C2CC2)CC1)C(F)(F)F (centres undefined),2%
15,COc1ccc(NC(=S)N/N=C(\c2ccccc2)c2ccccn2)cc1,-4%
16,C=CCC1=C(C)C(OC(=O)/C=C/c2ccccc2)CC1=O (centres undefined),2%
17,NNc1c(F)c(F)cc(F)c1F,-25%
18,COP(=O)(OC)/C(=C\C1=CN(C(c2ccccc2)(c2ccccc2)c2ccccc2)CN1)NC=O,-1%
19,COC(=O)c1cc(-c2ccc(C)cc2)[nH]c(=O)c1C#N,-6%

# — PubChem BioAssay (NCI)
